Data on 40 compounds can be found in PubChem BioAssay (NCI).

Several values for one entry are separate records, joined by “and”; a condition that tells them apart may be missing. Equal entries are not always repeated. Compounds without any hit were thinned out: in the full panel of roughly 83,000, 20% have a hit.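 Testing used 96-well plates and a 48-hour single-concentration exposure. Example: -40 means 40% of the starting cells died.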 Unmarked numbers belong to inactive results. Activity calls are given as the source filed them. The calls were made as follows: active = growth percent below 10; inactive = the rest.

The experiment relates to HL-60(TB) leukemia. In words: NCI-60 one-dose screen, 48 h (100 = growth as untreated, 0 = no growth, -100 = all killed). The conditions noted are these: 10 µM unless noted.
For `Cc1nc(Nc2ccccn2)sc1C(=O)/C=C/c1ccc(Cl)cc1`, the growth was -38.8% (active).

Regarding `Cn1c(=O)c2[nH]c(CCCCCCCCc3nc4ccccc4[nH]3)nc2n(C)c1=O`, the growth is 59.4% and 71.2%.

Consider `COc1ccc2c(c1)C1=NN(C(=O)CO)[C@H](c3ccc(OC(F)(F)F)cc3)[C@@H]1CC2`, for which the growth was 104%.

Consider `COc1cc(C(=O)N2CCN(c3ccccc3)CC2)c2ccccc2n1`, for which the growth is -1.74% (active).

Regarding `O=C(Nc1ccc(Br)cc1)Nc1ccccc1Cl`, the growth was 70.7%.

For `COc1cc(-c2nn(-c3cccc(NC(=O)NCCNC(=O)c4ccccc4)c3)cc2-c2ccncc2)ccc1Cl`, the growth is -8.76% (active).

On to `Oc1c(C(c2ccc(F)cc2)N2CCCCC2)ccc2cncnc12` (stereo not given), for which the growth was -29.3% (active).

Consider `O=C(Cn1c2c(c3ccccc31)CCCC2)Nc1ccc(-c2nc3ccccc3s2)cc1`, for which the growth is 99.1%.

As to `COc1ccc(-c2cn(-c3cc(OC)c(OC)c(OC)c3)c(=O)n2C(C)=O)cc1`, the growth was 32.2%.

`CCCCCCCCCCCCCCCCCC1=NCCN1CCO`: the growth is 36.3%.

As for `COc1ccc(C2C=C(c3ccc(Cl)cc3)N=C3SC=CN32)cc1` (stereo not given), the growth was 113%.

For `COc1cc(/C=C\c2cc(/C=C\c3ccc(O)c(OC)c3)n(C(=O)COc3ccc(Cl)cc3Cl)n2)ccc1O`, the growth is -18.7% (active).

With `Nc1ncnc2c1C(c1ccccc1)c1ccc3ccccc3c1O2` (stereo not given), the growth was 82.4%.

Take `COc1ccc(-c2conc2-n2nc(-c3ccccc3)nc2-c2ccccc2)cc1`: the growth is 99.3%.

In the case of `CCc1ccc(Nc2cc(C)nc3nc(C)nn23)cc1`, the growth is -54.6% (active).

`Cn1cc(-c2csc(-c3cn(C(=O)OC(C)(C)C)c4ccc(Br)cc34)n2)c2ccnc(Cl)c21`: the growth was 115%.

Regarding `CC12CCCCC1C(C(N)=O)C(=O)O2` (stereo not given), the growth was 102%.

With `CCCCCCCCN=C(NCCCCCCCC)SCc1cccc2ccccc12`, the growth is -43.4% (active).

On to `CC(=O)Nc1ccc(CC[C@H]2CCC/C=C/[C@@H]3C[C@H](O)C[C@H]3[C@H](O)/C=C/C(=O)O2)cc1`, for which the growth is -9.6% (active).

As to `COc1ccc2c(c1)C(C)Cc1c(N(C)C)ncnc1N2C` (stereo not given), the growth was -4.85% (active).

Regarding `Cn1cc(-c2csc(-c3c[nH]c4ccc(Br)cc34)n2)c2cnccc21`, the growth was -56.6% (active).

In the case of `CCC(=O)OCc1ccc(OC)cc1`, the growth is 97%.

`CCS/C(Nc1ccccc1)=C(\C#N)C(=O)N/N=C/c1ccc(Cl)cc1Cl`: the growth is -31.4% (active).

As to `COc1cc(-c2nc3sc4c(c3c(=O)[nH]2)CCCCCC4)cc(OC)c1OC`, the growth is -19.3% (active).

Regarding `Cc1ccc(-n2nnc3c(sc4ccccc43)c2=O)cc1`, the growth was 92.9%.

In the case of `Nc1ncnc2c1ncn2C1OC(CO)C(O)C1O` (stereo not given), the growth was 65.5% and 84.5% and 105%.

Consider `O=C(/C=C/c1cccc2ccccc12)c1ccc(NC(=O)c2ccccc2CN2C(=O)c3ccccc3C2=O)cc1`, for which the growth was 44%.

Consider `CC(=O)CC(c1ccc([N+](=O)[O-])cc1)c1c(O)c2ccccc2oc1=O` (stereo not given), for which the growth was 97%.

Turning to `CC1(C)CC[C@]2(C(=O)O)CC[C@]3(C)C(=CC[C@@H]4[C@@]5(C)C/C(=C/O)C(=O)C(C)(C)[C@@H]5CC[C@]43C)[C@@H]2C1`, the growth is 4.77% (active).

As to `COc1ccc(C(=O)N2N=C(c3ccc(F)cc3)CC2c2cn(-c3ccccc3)nc2-c2ccccc2)cc1` (stereo not given), the growth is 32.5%.

`Cc1nc2c(=O)[nH]c(SCC(=O)Nc3cccc(F)c3)nc2[nH]c1=O`: the growth was 105%.

Turning to `CCOc1ccc(NC(=S)N2CCC(CCCC3CCN(C(=S)Nc4ccc(OCC)cc4)CC3)CC2)cc1`, the growth was 68.9%.

With `COC(=O)/C=C/c1cc(OC(C)=O)c2c(c1)[C@@H](C(=O)OC)[C@H](c1ccc(OC(C)=O)c(OC(C)=O)c1)O2`, the growth was -42.8% (active).

`O=C(N/N=C/c1cccnc1)c1ccccc1Nc1cccc(C(F)(F)F)c1`: the growth was 64.8%.

For `CC(=O)Nc1ncc(S(=O)(=O)c2ccc([N+](=O)[O-])cc2)s1`, the growth was 113%.

As for `O=c1c2cc(F)ccc2sc2c(Nc3ccncc3)nc3ccccc3c12`, the growth is 6.35% (active).

With `CN1C(=O)CNC(=O)[C@H](NC(=O)c2nc3ccccc3cc2O)CSSC[C@H]1C(=O)NCCCc1nc2ccccc2cc1O`, the growth was -44.3% (active).

In the case of `C=C1C(=O)O[C@H]2[C@H]1CC/C(C(=O)NCCOCCOCC(=O)Nc1ccc(OC)c(C(N)=O)c1O)=C\CC[C@@]1(C)O[C@@H]21`, the growth is 81.3%.

On to `CN(C)CCOC(=O)C(C)(C)C`, for which the growth was 89.7%.

With `Cn1c(-c2nonc2NC(=O)c2ccc(F)cc2)nc2ccccc21`, the growth was -30.1% (active).
